Laboratory results from the supplement of paper PMC13380429.
A number with no mark means an inactive call.

What follows are compounds tested on Vero E6 infected with SARS-CoV-2 (assay: inhibition of SARS-CoV-2 cytopathic effect; higher = more antiviral protection, active = above 15). Settings: 100 nM; 48 h.

Structure (SMILES) | inhibition of SARS-CoV-2 cytopathic effect
C#C[C@]1(O)CC[C@H]2[C@@H]3CCc4cc(OC5CCCC5)ccc4[C@H]3CC[C@@]21C [quinestrol] | -0.65%
COc1ccccc1OC(=O)C(C)c1ccc(CC(C)C)cc1 (stereo not drawn) [metoxibutropate] | -1.26%
CC[C@]1(O)C[C@@H]2CN(CCc3c([nH]c4ccccc34)[C@@](C(=O)OC)(c3cc4c(cc3OC)N(C)[C@H]3[C@@](O)(C(N)=O)[C@H](O)[C@]5(CC)C=CCN6CC[C@]43[C@@H]65)C2)C1 [vindesine] | -1.63%
CNC(=O)[C@H](Cc1c[nH]c2ccccc12)NC(=O)[C@@H](CC(=O)NO)CC(C)C [ilomastat] | -1.16%
N#CC1(c2ccc(NC(=O)c3cccnc3NCc3ccncc3)cc2)CCCC1 [apatinib] | 0.81%
CN1[C@@H]2CC[C@H]1C[C@@H](OC(=O)C(CO)c1ccccc1)C2 (stereo partly drawn) | 1.96%
Cc1cccc(/C=N/Nc2cc(N3CCOCC3)n3nc(-c4ccncc4)cc3n2)c1 | 27.3% (active)
OC[C@H]1O[C@H](O[C@]2(CCl)O[C@H](CCl)[C@@H](O)[C@@H]2O)[C@H](O)[C@@H](O)[C@H]1Cl [sucralose] | 0.66%
O=C(/C=C/c1ccc(O)c(O)c1)O[C@H](Cc1ccc(O)c(O)c1)C(=O)O [rosmarinic-acid] | 2.25%
Clc1cccc(C(c2ccc3[nH]cnc3c2)n2ccnc2)c1 (stereo not drawn) [liarozole] | 1.18%
CN(C)CCCCSC(=N)N | -2.41%
COc1cc2c(Nc3ccc(Cl)c(Cl)c3F)ncnc2cc1OC[C@@H]1C[C@@H]2CN(C)C[C@@H]2C1 | -5.42%
CCCCCCCCCCCCCC(=O)OC(C)C [isopropyl-myristate] | 2.06%
N#Cc1c(N)nc(SCc2ncc[nH]2)c(C#N)c1-c1ccc(O)cc1 | 1.83%
CN(C)C(=O)Oc1cccc([N+](C)(C)C)c1 [neostigmine] | 0.73%
COC(=O)c1c(C)[nH]c(C)c1C(=O)c1ccccc1Cc1ccccc1 | 0.4%
NC(=O)c1ccc([N+](=O)[O-])cc1Cl [aklomide] | 2%
O=C(Nc1cc(Cl)cc(Cl)c1O)c1c(O)c(Cl)cc(Cl)c1Cl [oxyclozanide] | 0.71%
CCCNC(C)(C)COC(=O)c1ccccc1 [meprylcaine] | -2.33%

Structure (SMILES) | inhibition of SARS-CoV-2 cytopathic effect
Cc1noc(NS(=O)(=O)c2ccc(N)cc2)c1C [sulfafurazole] | 0.89%
[O-][n+]1cccc(CO)c1 [mepiroxol] | 2.65%
Cc1ccccc1N1CCN(CCc2nnc3n2CCCC3)CC1 [dapiprazole] | 0.65%
Cn1c(=O)n(-c2ccc(C(C)(C)C#N)cc2)c2c3cc(-c4cnc5ccccc5c4)ccc3ncc21 | 0.93%
C[N+](C)(C)CCCCCC[N+](C)(C)C [hexamethonium] | 0.44%
COc1cc(O)c2c(c1)C(=O)c1cc(C)cc(O)c1C2=O [rheochrysidin] | 1.33%
CC(=O)c1ccc(NS(C)(=O)=O)c(Oc2ccc(F)cc2F)c1 | 0.56%
Cc1cc(-c2nc(C(=O)Nc3cn(C4CCOCC4)nc3C(N)=O)co2)ccn1 | -0.57%
CC(C)C[C@@H](C(=O)N[C@H](C(=O)OC1CCCC1)c1ccccc1)[C@H](O)C(=O)NO [tosedostat] | -1.49%
C[C@H](CCC(=O)O)[C@H]1CC[C@H]2[C@@H]3CC[C@@H]4C[C@H](O)CC[C@]4(C)[C@H]3C[C@H](O)[C@]12C [deoxycholic-acid] | -1.84%
C[C@H](c1ccc2ccc(OC3CCC(C(F)(F)F)CC3)c(C(F)(F)F)c2c1)N1C2CCC1CC(C(=O)O)C2 (stereo partly drawn) [autotaxin-modulator-1] | 0.86%
c1ccc2c(CC3=NCCN3)cccc2c1 [naphazoline] | 0.05%
COC(=O)c1ccc(O)cc1 [methylparaben] | 2.76%
CC[C@H](c1ccc(O)cc1)[C@@H](CC)c1ccc(O)cc1 [hexestrol] | -0.76%
Nc1nc(=O)[nH]cc1F [flucytosine] | 0.5%
FC(F)(F)c1ccc(CNc2ccc(Cc3c[nH]c4ncc(Cl)cc34)cn2)cn1 [pexidartinib] | 0.98%
CNC(=O)c1cc2c(cn1)[nH]c1ccccc12 | 1.17%
O=C(Nc1ccc([N+](=O)[O-])cc1Cl)c1cc(Cl)ccc1O [niclosamide] | 0.39%
CS(=O)(=O)c1cc(F)cc2c3c(n(Cc4ccc(Cl)cc4)c12)[C@@H](CC(=O)O)CC3 [laropiprant] | -0.36%
